Results as given in PubChem BioAssay (Tox21).
Inconclusive results are not listed. Entries that show only a call come without a potency. Activity calls are given as the source filed them. Unless noted, the call rests on the fitted dose curve; in most records, active means well fitted curve in the direction sought with a large enough effect in the repeat runs; inconclusive means weak or mixed curves; inactive means no such curve, though single readings can be large; an effect the other way counts as inactive or inconclusive.

Experiments:
[1] = qHTS assay for small molecule agonists of the p53 signaling pathway (AID 651631; calls by dose curve; further: nearly all actives have a fitted effect of over 15% in size)
Procedure, shortened: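 HCT-116 cells carrying a stable p53 response element–beta-lactamase reporter were plated, rested 5 h at 37 °C, then exposed to compound in DMSO for 16 h at 37 °C; reporter activity was read as FRET substrate fluorescence after 2 h at room temperature.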

[2] = qHTS assay for small molecules that induce genotoxicity in human embryonic kidney cells expressing luciferase-tagged ATAD5 (AID 651632); further: nearly all actives have a fitted effect of over 15% in size
Procedure, shortened: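 HEK293T cells carrying a luciferase reporter tagged to ATAD5 were exposed to compound or DMSO vehicle for 16 hr at 37C, 5% CO2. Amplite was added, and after 30 min at room temperature luciferase activity was read as a marker of ATAD5 induction.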

[3] = qHTS assay for small molecule agonists of the p53 signaling pathway - cell viability (AID 651633; calls by dose curve; further: nearly all actives have a fitted effect of over 30% in size)
Procedure, shortened: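 p53RE-bla cells, seeded at 4,000 per well and rested 5 h at 37 C/5% CO2, received compounds in DMSO for 16 h at 37 C. CellTiter-Glo was then added, and luminescence was read after 30 min at room temperature to gauge cytotoxicity.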

[4] = qHTS assay for small molecules that induce genotoxicity in human embryonic kidney cells expressing luciferase-tagged ATAD5 - cell viability (AID 651634; calls by dose curve; further: nearly all actives have a fitted effect of over 25% in size)
Procedure, shortened: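 HEK293T cells expressing luciferase-tagged ATAD5 were exposed to compound or DMSO for 15.5 hr at 37C, 5% CO2. Viability was then read as live-cell protease activity by CellTiter-Fluor fluorescence after 30 min at 37C.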

[5] = qHTS assay for small molecule disruptors of the mitochondrial membrane potential - cell viability (AID 720634; calls by dose curve;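 further: human HepG2 liver cancer cells; nearly all actives have a fitted effect of over 20% in size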)
Procedure, shortened: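 HepG2 cells seeded overnight at 37 C, then exposed to compound or DMSO for 1 hr at 37 C, 5% CO2. m-MPI dye added, then CellTiter-Glo for 30 min at room temperature; viability read as ATP luminescence.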

[6] = qHTS assay for small molecule disruptors of the mitochondrial membrane potential (AID 720635); further: potency means the concentration at half of the fitted maximal effect
Procedure, shortened: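 HepG2 cells (2,000/well) attached overnight at 37C, then took compound for 1 hr at 37C, 5% CO2. Mito-MPS dye was added for 30 min; fluorescence was read at 490/535 nm (monomers) and 540/590 nm (aggregates).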

[7] = qHTS assay to test for compound auto fluorescence at 590 nm (red) in HepG2 cells (AID 720674)
Procedure, shortened: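 Compound auto-fluorescence is scored relative to Rose Bengal sodium, measured at 540/590 nm in live HepG2 cultures after 1 hr compound contact (37 C, 5% CO2).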

[8] = qHTS assay to test for compound auto fluorescence at 535 nm (green) in HepG2 cells (AID 720675)
[9] = qHTS assay to test for compound auto fluorescence at 460 nm (blue) in HEK293 cells (AID 720678)
Procedure, shortened: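 Measured: blue fluorescence (Ex 405/Em 460 nm) of compound-treated HEK293 cells, incubated overnight at 37C with 5% CO2 and scaled to triamterene equivalents.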

[10] = qHTS assay to test for compound auto fluorescence at 590 nm (red) in HEK293 cells (AID 720679)
Procedure, shortened: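 Using HEK293 cells at 2,000 per well, the screen added 23 nL of each compound after cell attachment and incubated overnight (37C, 5% CO2). The plate reader then captured red-label fluorescence, Ex/Em 540/590nm.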

[11] = qHTS assay to test for compound auto fluorescence at 535 nm (green) in HEK293 cells (AID 720680)
[12] = qHTS assay to test for compound auto fluorescence at 460 nm (blue) in HEK293 cell free culture (AID 720681)
Procedure, shortened: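 Test compounds were pinned into cell-free culture medium (DMEM with 10% FBS) and fluorescence was read directly at Ex/Em 405/460 nm. Signals were expressed as fluorescence equivalents of triamterene, with DMSO vehicle as control.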

[13] = qHTS assay to test for compound auto fluorescence at 535 nm (green) in HEK293 cell free culture (AID 720682)
Procedure, shortened: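 Read-out: 485/535 nm fluorescence intensity, calibrated against fluorescein. Medium only (DMEM + 10% FBS, no cells); test compound or DMSO vehicle added by pintool before plate reading.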

[14] = qHTS assay to test for compound auto fluorescence at 590 nm (red) in HEK293 cell free culture (AID 720683)
Procedure, shortened: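 Tox21 10K library compounds were pinned into cell-free DMEM with 10% FBS and fluorescence was read at excitation 540 nm. Activity is expressed as Rose Bengal sodium equivalency.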

[15] = qHTS assay to test for compound auto fluorescence at 590 nm (red) in HepG2 cell free culture (AID 720684)
Procedure, shortened: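 Measured in medium alone (MEM containing 10% FBS) following pintool addition of compound; emission at 590 nm with 540 nm excitation, referenced to Rose Bengal sodium.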

[16] = qHTS assay to test for compound auto fluorescence at 460 nm (blue) in HepG2 cell free culture (AID 720685)
Procedure, shortened: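 Compound (23 nL) or DMSO pinned into cell-free MEM with 10% FBS; blue fluorescence read at 405/460 nm excitation/emission, expressed as auto-fluorescence equivalency to triamterene.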

[17] = qHTS assay to test for compound auto fluorescence at 535 nm (green) in HepG2 cell free culture (AID 720686)
[18] = qHTS assay to test for compound auto fluorescence at 460 nm (blue) in HepG2 cells (AID 720687)
Procedure, shortened: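 Cells (2,000/well in MEM with 10% FBS) attached overnight at 37 C, then were exposed to compound or DMSO for 1 hr at 37 C, 5% CO2. Fluorescence read at Ex/Em 405/460 nm, expressed as triamterene-equivalent signal.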

[19] = molecular target: Glucocorticoid receptor (Homo sapiens) (UniProt P04150); test: qHTS assay to identify small molecule agonists of the glucocorticoid receptor (GR) signaling pathway (AID 720691; active means well fitted activation curve with a large enough effect in the signal ratio in the repeat runs, not every such curve was filed as active; the % refers to the signal ratio); details: GR-bla HeLa, beta-lactamase reporter ratio, 18 h; activation: at 62.4 µM (top of the series)
Chain of Glucocorticoid receptor (Homo sapiens) (P04150 whole entry, looked up): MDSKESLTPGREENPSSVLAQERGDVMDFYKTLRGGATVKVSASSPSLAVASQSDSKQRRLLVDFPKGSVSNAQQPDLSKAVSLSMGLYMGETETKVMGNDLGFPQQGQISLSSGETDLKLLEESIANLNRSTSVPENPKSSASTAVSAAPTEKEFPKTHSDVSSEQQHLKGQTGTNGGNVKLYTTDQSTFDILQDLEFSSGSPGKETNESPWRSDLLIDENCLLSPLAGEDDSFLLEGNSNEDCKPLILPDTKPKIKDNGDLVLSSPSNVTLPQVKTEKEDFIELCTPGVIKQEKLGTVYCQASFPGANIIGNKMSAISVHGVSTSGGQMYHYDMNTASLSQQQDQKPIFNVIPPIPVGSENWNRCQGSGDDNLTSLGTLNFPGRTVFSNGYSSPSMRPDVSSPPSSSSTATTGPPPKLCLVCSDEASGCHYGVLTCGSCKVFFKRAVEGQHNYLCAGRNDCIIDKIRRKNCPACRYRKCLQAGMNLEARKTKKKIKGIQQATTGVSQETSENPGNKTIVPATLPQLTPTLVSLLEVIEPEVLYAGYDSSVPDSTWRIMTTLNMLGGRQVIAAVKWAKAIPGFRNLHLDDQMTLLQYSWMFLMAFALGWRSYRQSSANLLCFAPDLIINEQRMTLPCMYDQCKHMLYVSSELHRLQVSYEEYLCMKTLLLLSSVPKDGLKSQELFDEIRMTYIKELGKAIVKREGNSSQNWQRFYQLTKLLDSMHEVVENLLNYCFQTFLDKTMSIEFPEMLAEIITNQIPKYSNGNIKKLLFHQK
Procedure, shortened: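 GR-bla HeLa cells (beta-lactamase reporter under glucocorticoid response element) were plated 4 h at 37 C/5% CO2, given compounds in DMSO, and incubated 18 h at 37 C. LiveBLAzer B/G FRET substrate was added for 2 h at room temperature, then fluorescence intensity read.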

[20] = molecular target: Glucocorticoid receptor (Homo sapiens) (UniProt P04150); test: qHTS assay to identify small molecule antagonists of the glucocorticoid receptor (GR) signaling pathway (AID 720692; active means well fitted inhibition curve with a large enough effect in the signal ratio in the repeat runs, not every such curve was filed as active; the % refers to the signal ratio)
Procedure, shortened: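 GR-bla HeLa cells (beta-lactamase reporter under glucocorticoid response element) were pre-plated 4 h at 37 C, treated with compounds plus 5 nM dexamethasone (final) for 18 h, then read by LiveBLAzer B/G FRET fluorescence after 2 h.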

Row | SMILES | Potency [1] | Potency [2] | Potency [3] | Potency [4] | Potency [5] | Potency [6] | outcome [7] | Potency [8] | Potency [9] | outcome [10] | outcome [11] | Potency [12] | outcome [13] | outcome [14] | outcome [15] | Potency [16] | Potency [17] | Potency [18] | Potency [19] | Potency [20]
1 | CCCCCN=C(N)N/N=C/c1c[nH]c2ccc(OC)cc12 | inactive | inactive | inactive | inactive | inactive | inactive | inactive | inactive | inactive | inactive | inactive | inactive | inactive | inactive | inactive | inactive | inactive | inactive | inactive | inactive
2 | O=C(O)/C=C/C(O)c1ccc(Cl)cc1 (stereo not given) | inactive | inactive | inactive | inactive | inactive | inactive | inactive | inactive | inactive | inactive | inactive | inactive | inactive | inactive | inactive | inactive | inactive | inactive | inactive | inactive
3 | CCOC(=O)COc1ccc2c(=O)cc(-c3ccccc3)oc2c1 | inactive | inactive | inactive | inactive | inactive | 7.5 µM (active) | inactive | inactive | inactive | inactive | inactive | inactive | inactive | inactive | inactive | inactive | inactive | inactive | inactive | inactive
4 | CCN(CC)C(=O)c1cccnc1 | inactive | inactive | inactive | inactive | inactive | inactive | inactive | inactive | inactive | inactive | inactive | inactive | inactive | inactive | inactive | inactive | inactive | inactive | inactive | inactive
5 | CCc1cn([C@H]2C[C@H](O)[C@@H](CO)O2)c(=O)[nH]c1=O | inactive | inactive | inactive | inactive | inactive | inactive | inactive | inactive | inactive | inactive | inactive | inactive | inactive | inactive | inactive | inactive | inactive | inactive | inactive | inactive
6 | CC1(C)S[C@@H]2[C@H](NC(=O)[C@@H](NC(=O)N3CCNC3=O)c3ccccc3)C(=O)N2[C@H]1C(=O)O | inactive | inactive | inactive | inactive | inactive | inactive | inactive | inactive | inactive | inactive | inactive | inactive | inactive | inactive | inactive | inactive | inactive | inactive | inactive | inactive
